Shown are actives, neighbours in structure and some others; about 7.5% of the full set was active somewhere.
HCMV inh: inhibitors of human cytomegalovirus | HFF cells, HCMV-luciferase reporter, 72 h; active compounds read low | activity change, negative = inhibition, % at 57.5 µM | 410,000 tested, 4.5% active; in the data active means activity change below about -60%; inconclusive means no clear call, values can overlap the other calls; inactive means above about -39%
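Inhibition of viral replication was scored as loss of reporter luminescence in HFFs infected with HCMV-luciferase (MOI 1 PFU/cell) for 72 h; compounds tested at 2 doses, normalized to buffer and Salinomycin controls.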
HCV inh: blocks hepatitis C virus; Huh7.5.1 HCVcc-Cre infection, luciferase reporter, 44 h; Potency, µM (series often up to 41.8 µM), for inactives: top-dose activity change, negative = inhibition, hits mostly inhibitors; 340,000 tested, 3.4% active; AID 651820; further: potency means the concentration at half of the fitted maximal effect
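Whole-lifecycle infectious HCVcc-Cre system; cells 1,000/well, compound then virus (~0.5 moi) added 4 h after plating, 44 h culture. Luciferase read 15 sec following 15 min substrate incubation, room temp.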
FMDV inh: blocks foot and mouth disease virus; 410,000 tested, 1.2% active; AID 1159524; Potency, µM (highest dose often 57.9 µM), for the others: at the highest dose activity change, negative = inhibition, most hits filed as inhibitors; FMDV antiviral cell-based qHTS; calls by dose curve; tested in HEK293T cells; further: read-out not given here; potency means the concentration at half of the fitted maximal effect; nearly all actives have a fitted effect of over 45% in size
Vaccinia mCherry: inhibitors of vaccinia virus infection (mCherry reporter signal) | 310,000 tested, 0.63% active | AID 720579 | Potency, µM (highest dose often 36.5 µM), inactives show at the top dose activity change, negative = inhibition, most hits filed as inhibitors | Vaccinia virus mCherry reporter infection, fluorescence; calls by dose curve; tested in A549 cells; further: potency means the concentration at half of the fitted maximal effect; nearly all actives have a fitted effect of over 35% in size
Giardia FBPA inh: Giardia lamblia aldolase inhibition; A8B2U2; purified Giardia FBPA; Potency, µM (titrated, usually from 59.6 µM), for the others: top-dose activity, negative = inhibition, actives largely listed as inhibitors; 290,000 tested, 0.71% active; further: potency means the concentration at half of the fitted maximal effect; nearly all actives have a fitted effect of over 55% in size
Target sequence (A8B2U2 whole entry, looked up): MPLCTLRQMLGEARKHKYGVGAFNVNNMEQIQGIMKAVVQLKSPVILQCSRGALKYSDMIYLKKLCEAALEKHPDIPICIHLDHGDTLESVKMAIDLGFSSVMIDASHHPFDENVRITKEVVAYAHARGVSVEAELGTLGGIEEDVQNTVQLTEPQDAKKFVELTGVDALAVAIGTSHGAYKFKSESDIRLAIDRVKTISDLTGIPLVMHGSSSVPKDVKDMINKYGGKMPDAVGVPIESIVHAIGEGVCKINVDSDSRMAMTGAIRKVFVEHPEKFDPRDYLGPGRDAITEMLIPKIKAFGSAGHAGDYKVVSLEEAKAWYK
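Giardia FBPA (40 nM reagent) was preincubated 10 min at RT with compound (up to 57.5 uM final), then substrate plus GAPDH/TPI/NAD/arsenate coupling system with diaphorase/resazurin was added; resorufin fluorescence (525/598 nm) was read after 20 min.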
VACV Venus inh: vaccinia inhibition (Venus reporter); Vaccinia virus Venus reporter expression, fluorescence; 330,000 tested, 0.46% active; Potency, µM (titrated, usually from 36.5 µM), for inactives: at the highest dose activity change, negative = inhibition, usual class: inhibitors; calls by dose curve; tested in A549 cells; further: potency means the concentration at half of the fitted maximal effect; nearly all actives have a fitted effect of over 30% in size
An asterisk follows results filed as active; i = inactive; ? = inconclusive; . = no result shown; + = active, no number; ! = not confirmed by another sample; [ ] = another dose, or the depositor's remark. Unless noted, the call rests on the fitted dose curve; in most records, active means well fitted curve in the direction sought with a large enough effect; inconclusive means small, poorly fitted or top-dose-only effect, or another doubt; inactive means no such curve, though single readings can be large; an effect the other way counts as inactive or inconclusive. On the % scale 0 is the no-effect control and ±100 the full control effect.

SMILES	HCMV inh	HCV inh	FMDV inh	Vaccinia mCherry	Giardia FBPA inh	VACV Venus inh
Cn1nnnc1SCC(=O)NC1CCCCC1	-22	13%	23%	.	2%	-7%
Cc1cc(-c2ccccc2)cc(-c2ccccc2)[n+]1CCc1ccccc1	-98*	?	20µM*	?	.	?
COCCCNC(=S)N1CCN(c2nc(C)nc3sc4c(c23)CCCC4)CC1	?	10µM*	-23%	.	3%	.
COC(=O)COc1ccc(/C=N/NC(=O)c2ccc(N(Cc3ccccc3)S(C)(=O)=O)cc2)cc1	?	-9%	?	i	1%	-12%
COC1=C(C)C(=O)C2=C(C1=O)C1C3CC4=C(C(=O)C(OC)=C(C)C4=O)C(CNC(=O)C(C)=O)N3C(C#N)C(C2)N1C (stereo not given)	-97*	?	?	?	.	1µM*
CC(C)NS(=O)(=O)c1ccc(NC(=S)NC(=O)c2cccc([N+](=O)[O-])c2)cc1	?	-6%	-2%	i	?	-17%
CN(C)CCCN(Cc1cc2cc3c(cc2[nH]c1=O)OCO3)C(=S)Nc1cccc(Cl)c1	?	10µM*	-28%	-18%	-3%	-24%
C=CCn1c(C)cc(C(=O)COC(=O)/C=C/c2ccc(OC)cc2)c1C	15	?	1%	.	-2%	.
O=C(NCc1cccnc1)c1ccc([N+](=O)[O-])o1	-85*	?	-1%	.	-15%	.
Cc1ccc(C(OCC(O)CNCc2ccc(F)cc2)c2ccccc2)cc1 (stereo not given)	-102*	8.9µM*	?	.	?	.
Cc1ccc(OCc2ccc(C(=O)NCc3cccnc3)cc2)cc1C	-72*	?	-16%	-14%	0%	-14%
Cc1cc(C)c(-c2csc(Cc3nc(-c4cc5ccccc5oc4=O)cs3)n2)cc1C	-65*	?	?	-9%	2%	-3%
CCCNC1=C(N(C(C)=O)c2cccc(F)c2)C(=O)c2ccccc2C1=O	-100*	7.9µM*	28µM*	14µM*	?	13µM*
Cc1ccc2nc(NC(=O)CN3CCOCC3)sc2c1	-21	?	.	-13%	-5%	-20%
COc1ccc(C(=O)NC2CCCCC2)cc1S(=O)(=O)N1CCCC1	4	?	48%	-13%	2%	-2%
CC(C)C(=O)Nc1nnc(SCC(=O)NCc2cccs2)s1	-92*	9%	-5%	.	0%	.
CCCCCC(=O)N/N=C(\C)c1ccccn1	-99*	?	26%	?	-3%	?
Cc1cc(C)nc(NS(=O)(=O)c2ccc(N)cc2)n1	-66*	-7%[8.37 µM]	31%	-5%	0%	-8%
O=C(NCc1ccccc1)C1Cc2c(-c3ccc(Cl)cc3)ccnc2O1 (stereo not given)	?	.	-26%	?	.	?
CC(C)c1cc(C(F)(F)F)n2nc(C(=O)Nc3ccc4c(c3)OCO4)cc2n1	87	13µM*	22%	-23%	-1%	-21%
COc1ccc(CNC(=O)CCc2c(C)c3cc4c(C)c(C)oc4cc3oc2=O)cc1	?	.	10%	?	.	-27%
CN(C)C/C=C/C(O)(c1ccccc1)c1ccccc1	-13	7%	-1%	i[7.34 µM]	3%	-4%[7.34 µM]
CCCCNC(=S)NNC(=O)CCn1nc(C)c(Br)c1C	-106*	17%	12%	.	2%	.
Cc1cnc(NC(=O)CN2CCN(c3ccccc3F)CC2)s1	80	-20%	-25%	.	0%	-25%
CCOC(=O)c1c(-c2ccc(OC)cc2)csc1NC(=O)CCN1CCOCC1	-26	?	-26%	-10%	?	-15%
SMILES	HCMV inh	HCV inh	FMDV inh	Vaccinia mCherry	Giardia FBPA inh	VACV Venus inh
CCc1nc2c(OCc3ccc(C(F)(F)F)cc3)cccn2c1N(C)C(=O)C1CC1	-4	.	?	-23%	.	?
CCC(C)NC(=O)Nc1ccc(F)c(Cl)c1 (stereo not given)	-62*	-23%	44%	4%	-2%	-3%
Cn1nc(-c2ccc(F)cc2)nc2c(=O)n(C)c(=O)nc1-2	.	.	.	0.63µM*	.	2.8µM*
CCOC(=O)c1cccc(Nc2nc(C(=O)OCC)nc3ccccc23)c1	-15	.	?	1%	.	-8%
O=C(NCc1ccncc1)C(=O)N/N=C/c1cccnc1	-17	9%	3%	i	3%	-3%
Cc1ccc(Cl)cc1N1CCN(C(=O)c2cc3c(=O)[nH]c4ccccc4c3n2C)CC1	-95*	8.9µM*!	7.9µM*	?	-9%	-14%
C=C1C(=O)OC2C1CCC(C)=C1C(=O)C3OC3(C)C12 (stereo not given)	-78*	10µM*	28µM*	11µM*	.	?
CCCc1cc(=O)oc2cc(C)cc(OCC(=O)NCCN3CCOCC3)c12	-7	-24%	-17%	.	11%	.
CCOC(=O)Nc1ccc2c(c1)N(C(=O)N1CCN(C)CC1)c1ccccc1CC2	-18	24%	-2%	i	5%	-15%
CCc1cc(=O)oc2cc(C)cc(OCC(=O)NCCc3c[nH]c4ccccc34)c12	-23	2.2µM*	?	-1%	9%	-7%
COc1ccc(CCC(=O)NCc2ccc3c(c2)CCN3C(=O)c2ccc(C)cc2)cc1	11	.	12%	-2%	.	-11%
CCc1ccc2[nH]c(=O)c(CN(CCN(C)C)C(=O)Nc3ccccc3OC)cc2c1	-13	-6%	-5%	.	6%	-10%
Cc1ccc(C)c(S(=O)(=O)NCCC(=O)N2CCCC(C(N)=O)C2)c1 (stereo not given)	-83*	6%	0%	.	.	.
CCCOC(=O)c1ccc(NC(=O)c2cc(OC)c(OC)c(OC)c2Br)cc1	25	7.1µM*	-11%	.	-1%	.
CNc1ccc(C=C2c3ccccc3-c3ccccc32)cc1	.	.	.	-20%	.	?
O=C([O-])c1cc(-c2ccccc2)cc(-c2ccccc2)[n+]1CCc1ccc(Cl)cc1	-80*	1%	35µM*	-23%	.	?
Cc1ccc(/C=C/c2nc3ccccc3[nH]2)cc1	-91*	.	8.9µM*	-27%	.	-22%
CCCn1c(N)c(C(=O)CSc2nc3ccccc3s2)c(=O)[nH]c1=O	-66*	?	?	11µM*	-3%	-15%
CCOC(=O)c1c(-c2ccc(OC)cc2)csc1NC(=O)C1CCCO1 (stereo not given)	?	?	?	.	3%	.
Clc1cccc[n+]1CCCCCC[n+]1ccccc1Cl	.	.	.	-9%	.	-5%
COCCn1c(=NC(=O)c2cc(-c3cccs3)nc3ccccc23)sc2cc(S(N)(=O)=O)ccc21	42	10µM*	-16%	?	-2%	?
O=C(Nc1ccc(C(F)(F)F)cc1)c1cnc(N2CCN(c3ccccn3)CC2)c2ccccc12	37	-12%	7.1µM*	4%	-1%	5%
Cc1c(C(=O)N2CCC(C)CC2)c(S(=O)(=O)Nc2cccc(C(F)(F)F)c2)c(C)n1C	?	.	60%	-22%	.	-19%
Cc1cnc(-n2ncc(C(=O)NCC3COCCO3)c2C2CC2)nc1-c1cccs1 (stereo not given)	.	.	19%	-18%	.	-8%
COc1ccccc1N1C(=O)CC1(C#N)c1ccc(OCc2ccccc2)cc1 (stereo not given)	57	-4%	-26%	i	-1%	-8%

Screening data deposited in PubChem BioAssay by National Center for Advancing Translational Sciences (NCATS).
